# Screening data (PubChem)
# ELG1 genotox = genotoxicity induction in ELG1-luciferase HEK293T cells. 330,000 tested, 1.3% active. Potency, µM (highest dose often 46 µM), for the others: top-dose activity change, positive = activation, hits mostly activators. HEK293T ELG1-luciferase reporter, luminescence, 16 h; further: % of control where 0% means no effect; nearly all actives have a fitted effect of over 60% in size
#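 Step 1: seed 2,000 HEK293T ELG1-luciferase cells per well. Step 2: add compound or DMSO, incubate 16 hr at 37 °C. Step 3: ONE-Glo, 30 min at room temperature, read luminescence.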
# p53 reactivator = mutant p53 re-activation in reporter cells | H1299 p53-A138V BP100-luciferase reporter, luminescence, 24 h | Potency, µM (doses to about 92.2 µM), for the others: at the top dose activity change, positive = activation, usual class: activators | 320,000 tested, 0.063% active | AID 504706; further: % of control where 0% means no effect; nearly all actives have a fitted effect of over 45% in size
#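 p53-null H1299 cells stably carrying temperature-sensitive p53-A138V and a BP100-luciferase reporter were pinned with compounds (4-point, 1:5 series) and held 24 hrs at 37 deg C. Luminescence was read 10 min after detection reagent.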
# NPC1 prom act = activates the NPC1 promoter; Huh7 NPC1 promoter luciferase reporter, 24 h; Potency, µM (highest dose often 9.22 µM), for inactives: at the top dose activation, actives largely listed as activators; 320,000 tested, 2.4% active; AID 485313; further: % of control where 0% means no effect; nearly all actives have a fitted effect of over 60% in size
#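 NPC1 promoter–luciferase Huh7 cells; 24 h compound; luminescence.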
# FLuc modulator = inhibits or activates purified firefly luciferase, miR-21 counter-screen | purified FLuc, Km substrates, luminescence inhibition | AID 588342 | 360,000 tested, 6.9% active | P08659 | Potency, µM (series often up to 57.5 µM), inactives show at the top dose activity change, negative = inhibition, hits mostly inhibitors;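 further: plate controls were vehicle for no effect and reference inhibitor for full effect; nearly all actives have a fitted effect of over 55% in size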
#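 Purified P. pyralis luciferase, 10 nM final, with Km-level 10 uM D-luciferin and 10 uM ATP in 50 mM Tris acetate pH 7.5, 10 mM Mg acetate, 0.01% Tween-20, 0.05% BSA; 6-point qHTS titration about 60 µM downward; luminescence read.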
# Rab9 promoter act = activates the Rab9 promoter; Huh7 Rab9 promoter-luciferase reporter, luminescence, 24 h; Potency, µM (titrated, usually from 9.22 µM), inactives show at the top dose activation, negative = inhibition, hits mostly activators; 320,000 tested, 2.8% active; further: % of control where 0% means no effect; nearly all actives have a fitted effect of over 60% in size
#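 Measured in stably transfected Huh7 cells bearing a Rab9 promoter–luciferase construct: 24 h compound treatment at 37 °C, followed by luminescence detection.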
# SMN2 splice up = increases expression of the SMN2 splice variant; Potency, µM (titrated, usually from 46.1 µM), for the others: at the top dose activity change, positive = activation, most hits filed as activators; 210,000 tested, 2.8% active; HEK293 SMN2-luciferase splicing reporter, luminescence, 30-36 h; further: % of control where 0% means no effect; nearly all actives have a fitted effect of over 55% in size
#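 HEK293 cells carry an SMN2 […]–luciferase reporter in which exon 7 inclusion puts luciferase in frame. Cells were plated 10-12 h before compound addition, then incubated 30-36 h at 37C. ONE-Glo luminescence was read; sodium butyrate at 4.5 mM final served as control.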
# Numbers without * were called inactive; ? = inconclusive; . = no result shown. The list is not random: actives were taken first. Their share in the collection is about 7.3%. The call rests on the fitted dose curve; in most records, active means well fitted curve in the direction sought with a large enough effect; inconclusive means small, poorly fitted or top-dose-only effect, or another doubt; inactive means no such curve, though single readings can be large; an effect the other way counts as inactive or inconclusive. Potency means the concentration at half of the fitted maximal effect.
SMILES,ELG1 genotox,p53 reactivator,NPC1 prom act,FLuc modulator,Rab9 promoter act,SMN2 splice up
Cc1noc(C(=O)Nc2ccc(C#N)cc2)c1Cl,2%,9%,15%,2%,14%,.
Cn1c(SCC(=O)c2ccccc2)nnc1-c1cccc(N)c1,?,?,25%,24µM*,?,17%
CC(=O)c1cccc(Nc2nc(-c3sc(C)nc3C)cs2)c1,2%,.,4%,?,-1%,.
O=c1oc2ccccc2nc1/C=C(\O)c1ccc(Br)cc1,0%,10%,9%,24µM*,12%,.
CCCCn1c(=N)c(S(=O)(=O)c2ccc(Cl)cc2)cc2c(=O)n3cccc(C)c3nc21,.,.,.,-3%,.,-11%
Cc1ccccc1NC(=O)N1CCC(CN2CCCC2)CC1,.,.,.,4%,.,.
O=C(Cc1ccccc1)Nc1ccc(N2CCCCC2)cc1,3.3µM*,20%,1.8µM*,6µM*,?,11µM*
CCOc1ccccc1NC(=O)Cn1nnc2sc3c(c2c1=O)CCC(C(C)(C)C)C3 (configuration not stated),.,.,.,-2%,.,-14%
Cc1cc(C(=O)COc2cccnc2[N+](=O)[O-])c(C)n1Cc1ccco1,11%,-7%,9%,?,17%,-19%
CCC(C(=O)OCC(=O)Nc1ccc(F)cc1)c1ccccc1 (configuration not stated),-5%,4%,-4%,4%,3%,.
O=c1c(-c2ccc(O)cc2)coc2cc(OC3OC(CO)C(O)C(O)C3O)ccc12 (configuration not stated),16µM*,?,3.2µM*,?,?,?
Nc1nc2ccc(C(=O)Nc3ccc(N4CCOCC4)cc3)cc2s1,8%,15%,.,.,.,.
CCc1noc(C)c1C(=O)Nc1nc2ccc(S(C)(=O)=O)cc2s1,15%,16%,22%,2.4µM*,4%,.
CC(=O)N1N=C(c2cccnc2)OC1c1ccc(C(C)C)cc1 (configuration not stated),10%,3%,-2%,?,-8%,10%
COc1ccc(/C=N/Nc2ccc(C(=O)O)cc2)c(OC)c1OC,16%,8%,2.8µM*,15µM*,3.2µM*,.
COc1cc(OC)cc(C(=O)O/N=C(\N)c2ccccn2)c1,?,?,0.89µM*,6.7µM*,0.63µM*,.
